In the library only some 3.2% were active in any assay of this set; here they are far more common.
sPLA2-III inh: human group III sPLA2 inhibitors, primary screen, biochemical, QFRET, BODIPY PC-A2 liposome substrate. Group 3 secretory phospholipase A2 (Homo sapiens), Q9NZ20. QFRET BODIPY PC-A2 liposome hydrolysis, fluorescence. inhibition, % at 12.2 µM. 370,000 compounds, 0.56% hits. AID 743126, 2013;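 active = inhibition above mean plus 3 SD of compounds lying within the high and low control bounds, cut at about 19% in these data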
Target sequence (Q9NZ20 whole entry, looked up): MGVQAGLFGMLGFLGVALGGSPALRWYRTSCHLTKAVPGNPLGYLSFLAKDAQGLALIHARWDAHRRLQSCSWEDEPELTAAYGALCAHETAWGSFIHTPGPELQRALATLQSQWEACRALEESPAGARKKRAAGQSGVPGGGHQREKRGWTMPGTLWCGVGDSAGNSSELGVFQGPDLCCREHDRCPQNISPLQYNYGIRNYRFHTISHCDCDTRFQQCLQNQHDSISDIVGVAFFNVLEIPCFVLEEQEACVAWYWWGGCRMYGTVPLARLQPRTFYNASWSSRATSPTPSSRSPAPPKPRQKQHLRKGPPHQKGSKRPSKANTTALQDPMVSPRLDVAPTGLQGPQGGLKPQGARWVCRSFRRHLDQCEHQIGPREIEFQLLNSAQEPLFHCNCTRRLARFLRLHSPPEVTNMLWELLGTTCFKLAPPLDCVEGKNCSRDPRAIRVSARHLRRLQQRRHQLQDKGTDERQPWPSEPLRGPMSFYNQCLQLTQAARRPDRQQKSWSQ
MsrA inh: bovine MsrA enzyme inhibitors, primary screen, biochemical, absorbance, HTS; Methionine sulfoxide reductase A (Bos taurus); purified bovine MsrA, absorbance read-out; inhibition, % at 15.5 µM; 360,000 compounds, 0.75% hits; in the data active = inhibition above about 4.5%
PG9 Ab binder: binders of HIV-1 gp120 antibody PG9, primary screen, biochemical, TR-FRET | AID 624416, 2012 | inhibition, % at 6.7 µM | HIV-1 gp120 / PG9 antibody interaction | TR-FRET gp120-PG9 antibody binding | 360,000 compounds, 0.43% hits; in the data active = inhibition above about 8.5%
MsrA act: bovine MsrA enzyme activators, primary screen, biochemical, absorbance, HTS; Methionine sulfoxide reductase A (Bos taurus); purified bovine MsrA, absorbance read-out; activation, % at 10.6 µM; 360,000 compounds, 0.3% hits; AID 602163, 2012; in the data active = activation above about 7.5%
rCAG RNA binder: binders of r(CAG) RNA repeats, primary screen, biochemical, fluorescence; 370,000 compounds, 1.3% hits; r(CAG) RNA repeat, TO-PRO-1 dye displacement fluorescence; inhibition, % at 3 µM;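 active = inhibition above the plate cutoff, the mean of all test compounds on that plate plus 3 SD, cut at about 35% in these data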;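 note: higher means more dye released from RNA so lower well fluorescence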
PG9 bind confirm: binders of anti-gp120 antibody PG9, confirmation, biochemical, TR-FRET; TR-FRET PG9 antibody binding; inhibition, % at 6.7 µM; shares compounds with PG9 Ab binder; 1,500 compounds, 90% hits; in the data active = inhibition above about 9%
PGV04 Ab binding: binders of control antibody PGV04, counter-screen for PG9 antibody binder project, biochemical, TR-FRET, distinct HIV envelope site | shares compounds with PG9 Ab binder | TR-FRET PGV04 antibody-gp120 binding | inhibition, % at 6.7 µM | 1,500 compounds, 95% hits | AID 651604, 2012; in the data active = inhibition above about 9.5%
PG9 bind DR: small-molecule binders of antibody PG9, dose response, biochemical, TR-FRET, HIV-1 gp120 antibody. shares compounds with PG9 Ab binder. TR-FRET PG9 antibody-gp120 binding inhibition. IC50, µM. 95 tested, under 10 active; in the data active = IC50 below about 10 µM
PGV04 DR counter: binders of control antibody PGV04, dose response, counter-screen for PG9 antibody binder project, biochemical, TR-FRET, distinct HIV envelope site | shares compounds with PG9 Ab binder | TR-FRET binding to control antibody PGV04 | IC50, µM | 95 compounds, 20% hits | AID 651937, 2012
PG126 DR counter: binders of control antibody PG126, dose response, counter-screen for PG9 antibody binder project, biochemical, TR-FRET, distinct HIV envelope site. shares compounds with PG9 Ab binder. TR-FRET binding to antibody PG126, counterscreen. IC50, µM. 95 compounds, 20% hits. AID 651939, 2012
Of the large screens only hits and unclear results are named; the others gave an inactive call (follow-up assays come after a bar, where shown). Cut-off read from the data, not from the text of the source, unless noted: active = IC50 below about 9 µM; inactive = the rest.

COc1ccc(-c2cc(-c3ccc(Br)cc3)nc3ncnn23)cc1OC	PG9 Ab binder 13.0 | PG9 bind confirm 12.1 | PGV04 Ab binding 20.1
COc1ccc(/C=C/C(=O)Oc2cccc(/C=N/NC(=O)COc3c(C)cccc3C)c2)cc1	PG9 Ab binder 9.5 | PG9 bind confirm 11 | PGV04 Ab binding 16
O=c1cc(CN2CCN(c3ccccc3)CC2)c2ccccc2o1	none
O=C(/C(=C/c1ccc(Cl)cc1)c1nc2ccccc2[nH]1)c1ccccc1	none
CCOC(=O)Cn1cc(CN2CCS(=O)(=O)N(Cc3ccc(C)cc3)C(C(=O)OC)C2)nn1 (centres undefined)	none (no result: MsrA inh, PG9 Ab binder, MsrA act)
CCOC(=O)c1nc2sc3c(c2c(=O)[nH]1)CCCC3	none
CCCC1CCC2(CCCN2CCOC(=O)Nc2ccc(Br)cc2)CC1 (centres undefined)	none (no result: MsrA inh, PG9 Ab binder, MsrA act, rCAG RNA binder)
CC(=O)Nc1ccc2nc(-c3ccco3)[nH]c2c1	none
CCC(=O)c1cn(CC(=O)Nc2cccc(C)c2)c2ccccc12	PG9 Ab binder 25 | PG9 bind confirm 16 | PGV04 Ab binding 23
Cc1ccc2[nH]c3c(=S)nc[nH]c3c2c1	PG9 Ab binder 72.4 | PG9 bind confirm 44.4 | PGV04 Ab binding 20.7 | PG9 bind DR inactive | PGV04 DR counter inactive | PG126 DR counter inactive
CCN(c1ccccc1)S(=O)(=O)c1ccc(Cl)c(NC(=O)CSc2ncn[nH]2)c1	none
COC(=O)C1C2CC(C(Br)C2Br)C1C(=O)O (centres undefined)	none
Cc1nc2ccc(Br)cc2c(-c2ccccc2)c1C(=O)O	PG9 Ab binder 55.5 | PG9 bind confirm 64.6 | PGV04 Ab binding 76.6
O=C(Nc1ccc(F)cc1)c1ccc(COc2ccccc2)cc1	PG9 Ab binder 9.6 | PG9 bind confirm 46.4 | PGV04 Ab binding 55.8
CC(Sc1ccc2ccccc2n1)C(=O)O (centres undefined)	PG9 Ab binder 50.2 | PG9 bind confirm 52.5 | PGV04 Ab binding 58.8
O=C(CCc1ccccc1)N[C@H]1[C@H](OC(=O)c2cnccn2)CCC[C@]12C(=O)N(Cc1ccccc1)c1ccccc12	none (no result: MsrA inh, PG9 Ab binder, MsrA act)
COC(=O)N/N=C/c1ccc(-c2ccc(C)c(Cl)c2)o1	none
CC1Cc2ccccc2N1C(=O)COC(=O)c1cc(Br)ccc1O (centres undefined)	PG9 Ab binder 20 | PG9 bind confirm inactive | PGV04 Ab binding inactive
CCn1c(=O)c(C(=O)Nc2ccccc2S(N)(=O)=O)c(O)c2ccccc21	PG9 Ab binder 15.1 | PG9 bind confirm inactive | PGV04 Ab binding 14.3
Cc1cc(N2CCN(C/C=C/c3ccccc3)CC2)n2ncnc2n1	none
Cc1nc(SCC(=O)NCCc2ccccc2)c2oc3ccccc3c2n1	PG9 Ab binder 26 | PG9 bind confirm 88 | PGV04 Ab binding 74 | PG9 bind DR 3.4 | PGV04 DR counter 2.4 | PG126 DR counter 2.3
COc1ccccc1OCC(=O)Nc1ccc(S(=O)(=O)Nc2onc(C)c2C)cc1	none
O=C(C1=C(O)C(=O)N(CC2CCCO2)C1c1ccc(Cl)cc1Cl)c1ccco1 (centres undefined)	PG9 Ab binder 10.7 | PG9 bind confirm 19.0 | PGV04 Ab binding 23.4
COc1ccc(OC)c2c1sc(=NC(=O)c1cccc(N3C(=O)CCC3=O)c1)n2C	PG9 Ab binder 51.6 | PG9 bind confirm 65.2 | PGV04 Ab binding 82.2
Cc1cc2sc(C(=O)O)c(C)c2s1	PG9 Ab binder 16 | PG9 bind confirm 21 | PGV04 Ab binding 28
COc1ccccc1C(=O)Nc1nnc(S(=O)(=O)N2CCCCCC2)s1	none
Cc1ccc(S(=O)(=O)Oc2cccc(/C=N/n3cnnc3)c2)cc1	none
COc1ccc(C(=O)Nc2ccc(NC(=O)c3cc(OC)c(OC)c(OC)c3)cn2)cc1	PG9 Ab binder 20 | PG9 bind confirm 15 | PGV04 Ab binding 20
Cc1cc(C)c2nc(SCC(=O)NC(=O)c3cccn3C)cc(C)c2c1	PG9 Ab binder 14.6 | PG9 bind confirm 12.7 | PGV04 Ab binding 26.6
CCCc1cc(=O)oc2cc(OCC(=O)Nc3ccc(S(N)(=O)=O)cc3)ccc12	PG9 Ab binder 17.7 | PG9 bind confirm 23.9 | PGV04 Ab binding 22.5 | PG9 bind DR inactive | PGV04 DR counter inactive | PG126 DR counter inactive
Cc1ccc(C(=O)N(CC(=O)Nc2sc(C)c(C)c2C(N)=O)C2CCCC2)cc1	none
O=C(OCC#CCSc1nnc(-c2cccc3ccccc23)o1)C1CCC1	none (no result: MsrA inh, PG9 Ab binder, MsrA act, rCAG RNA binder)
Cc1cc(SC(C)C(=O)O)nc2ccccc12 (centres undefined)	none
O=C1C(=O)N(Cc2ccncc2)C(c2ccccc2F)/C1=C(\O)c1ccc2c(c1)OCCO2 (centres undefined)	PG9 Ab binder 16 | PG9 bind confirm 32 | PGV04 Ab binding 31 | PG9 bind DR inactive | PGV04 DR counter 5.3 | PG126 DR counter 7.8
O[C@H](COc1cccc(Cl)c1)CN1CCC(C(O)(c2ccccc2)c2ccccc2)CC1	none (no result: MsrA inh, PG9 Ab binder, MsrA act)
Cc1cc(C)cc(NC(=O)CCc2nc3sc4c(c3c(=O)[nH]2)CCCC4)c1	PG9 Ab binder 11 | PG9 bind confirm 17 | PGV04 Ab binding 23
O=C(NNC(=S)Nc1ccccc1)c1ccncc1	none
Cc1nc2ccc(-c3nc4ccccc4o3)cc2[nH]1	none
Cc1ccc2cc(CN(C(=O)c3cccs3)c3ccccc3)c(=O)[nH]c2c1	PG9 Ab binder 14 | PG9 bind confirm 21 | PGV04 Ab binding 33
CCOC(=O)[C@@]12CCCC=C1N(CCc1ccc(Cl)cc1)C(=O)[C@H]2CC(=O)NCc1ccccc1	none (no result: MsrA inh, PG9 Ab binder, MsrA act)
CCn1c(=O)c(C(=O)Nc2ccccc2C)c(O)c2ccccc21	none
COc1ccccc1C(=O)Nc1nc2ccc(S(C)(=O)=O)cc2s1	PG9 Ab binder 18.9 | PG9 bind confirm 26.9 | PGV04 Ab binding 36.8

Source: PubChem BioAssay (The Scripps Research Institute Molecular Screening Center)
